Test results taken from the supplement of paper PMC10849652.
The full data set covers some 7,900 targets. This sample favours those with a hit. About 0.6% of all pairs of compound and target were hits. A number with no mark means an inactive call.

What was measured:
Assay in all cases: log2 fold change, soluble protein after heating vs DMSO (PISA); higher = thermal stabilisation; K562 cells, 10 uM, 30 min; active = over 0.2 and 3.5 SD of the protein, either way, in both replicates (recomputed)
[1] = compound: C1=CC=C(C=C1)[C@H](COC2=CC3=C(C=C2)NC(=O)N3)NC(=O)C4=CC=CN(C4=O)CC5=CC(=C(C=C5)F)F
Summary of the method: (§1)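 Values are thermal stability changes relative to control samples and are taken from duplicates. They are stated as log2 fold changes. Before quantification by TMTpro 16plex LC-MS/MS with equalised channel sums, K562 cells at 2×10^6 cells/mL were treated with 10 μM compound for 30 min, heated in aliquots for 3 min across 48°C-58°C, pooled, extracted in PBS with 0.5% NP-40 at 4°C, and centrifuged at 21,000xg for 90 min to give the soluble supernatant.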

[2] = compound: CC1=C(SC2=C1C(=N[C@H](C3=NN=C(N32)C)CC(=O)N)C4=CC=C(C=C4)Cl)C
Summary of the method: as §1

[3] = compound: CC1=C2C(=CC=C1)N=C(N(C2=O)C3=CC=CC=C3C)CN4C=NC5=C(N=CN=C54)N
Summary of the method: as §1

[4] = compound: Cc1sc2c(c1C)C(c1ccc(Cl)cc1)=N[C@@H](CC(=O)OC(C)(C)C)c1nnc(C)n1-2
Summary of the method: as §1

[5] = compound: c1ccc([C@@H]2C[C@H]2NC2CCNCC2)cc1
Summary of the method: as §1

SYMPK (UniProt Q92797)
log2 fold change [1]: -0.127 | log2 fold change [2]: 0.034 | log2 fold change [3]: 0.101 | log2 fold change [4]: -0.006 | log2 fold change [5]: 0.02

TBP (UniProt P20226)
Chain of UniProt P20226 (P20226 whole entry, looked up): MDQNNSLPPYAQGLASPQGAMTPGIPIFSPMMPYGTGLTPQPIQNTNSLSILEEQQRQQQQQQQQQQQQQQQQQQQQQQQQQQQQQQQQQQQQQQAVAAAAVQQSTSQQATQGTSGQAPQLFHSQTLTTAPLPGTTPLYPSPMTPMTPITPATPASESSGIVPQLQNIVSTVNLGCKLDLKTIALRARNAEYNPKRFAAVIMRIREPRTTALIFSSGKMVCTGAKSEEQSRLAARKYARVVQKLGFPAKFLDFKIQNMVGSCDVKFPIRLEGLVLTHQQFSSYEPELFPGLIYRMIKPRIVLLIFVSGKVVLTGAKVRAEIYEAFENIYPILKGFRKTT
log2 fold change [1]: 0.016 | log2 fold change [2]: 0.314 | log2 fold change [3]: -0.158 | log2 fold change [4]: 0.144 | log2 fold change [5]: 0.07

SMG1 (UniProt Q96Q15)
log2 fold change [1]: -0.104 | log2 fold change [2]: 0.003 | log2 fold change [3]: -0.004 | log2 fold change [4]: 0.02 | log2 fold change [5]: -0.071

TAMM41 isoform 3 (UniProt Q96BW9)
log2 fold change [1]: -0.012 | log2 fold change [2]: 0.1 | log2 fold change [3]: 0.09 | log2 fold change [4]: -0.06 | log2 fold change [5]: 0.001

SPG11 (UniProt Q96JI7)
log2 fold change [1]: 0.095 | log2 fold change [2]: 0.05 | log2 fold change [3]: 0.444 | log2 fold change [4]: 0.24 | log2 fold change [5]: 0.083

SMARCE1 (UniProt Q969G3)
log2 fold change [1]: -0.156 | log2 fold change [2]: -0.002 | log2 fold change [3]: 0.338 | log2 fold change [4]: 0.111 | log2 fold change [5]: -0.051

TARS2 (UniProt Q9BW92)
log2 fold change [1]: -0.018 | log2 fold change [2]: 0.025 | log2 fold change [3]: 0.101 | log2 fold change [4]: -0.019 | log2 fold change [5]: -0.023

STK4 (UniProt Q13043)
log2 fold change [1]: -0.008 | log2 fold change [2]: 0.088 | log2 fold change [3]: 0.057 | log2 fold change [4]: 0.005 | log2 fold change [5]: -0.001

SNRNP27 (UniProt Q8WVK2)
Chain of UniProt Q8WVK2 (Q8WVK2 whole entry, looked up): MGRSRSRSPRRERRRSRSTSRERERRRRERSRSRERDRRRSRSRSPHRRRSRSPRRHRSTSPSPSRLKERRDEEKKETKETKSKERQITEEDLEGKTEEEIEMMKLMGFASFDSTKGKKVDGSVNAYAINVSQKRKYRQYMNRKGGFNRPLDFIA
log2 fold change [1]: 0.027 | log2 fold change [2]: -0.058 | log2 fold change [3]: 0.021 | log2 fold change [4]: 0.023 | log2 fold change [5]: 0.044

TCOF1 isoform 6 (UniProt Q13428)
log2 fold change [1]: 0.209 | log2 fold change [2]: 0.151 | log2 fold change [3]: -0.251 | log2 fold change [4]: 0.271 | log2 fold change [5]: 0.029

THADA (UniProt Q6YHU6)
log2 fold change [1]: -0.06 | log2 fold change [2]: 0.066 | log2 fold change [3]: 0.011 | log2 fold change [4]: -0.027 | log2 fold change [5]: -0.032

SLC30A10 (UniProt Q6XR72)
log2 fold change [1]: 0.066 | log2 fold change [2]: -0.005 | log2 fold change [3]: 0.113 | log2 fold change [4]: -0.003 | log2 fold change [5]: 0.059

SYF2 (UniProt O95926)
log2 fold change [1]: 0.032 | log2 fold change [2]: 0.029 | log2 fold change [3]: -0.077 | log2 fold change [4]: 0.145 | log2 fold change [5]: 0.065

SLC25A36 (UniProt Q96CQ1)
Chain of UniProt Q96CQ1 (Q96CQ1 whole entry, looked up): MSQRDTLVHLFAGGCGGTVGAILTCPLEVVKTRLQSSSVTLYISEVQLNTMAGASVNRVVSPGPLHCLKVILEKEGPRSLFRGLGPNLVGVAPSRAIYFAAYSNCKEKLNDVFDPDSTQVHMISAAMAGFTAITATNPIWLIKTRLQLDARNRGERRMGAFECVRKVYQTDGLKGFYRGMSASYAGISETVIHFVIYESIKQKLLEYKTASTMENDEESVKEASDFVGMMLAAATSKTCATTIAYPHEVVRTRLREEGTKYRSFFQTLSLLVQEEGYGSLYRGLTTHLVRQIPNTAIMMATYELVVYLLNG
log2 fold change [1]: 0.027 | log2 fold change [2]: -0.041 | log2 fold change [3]: -0.066 | log2 fold change [4]: 0.051 | log2 fold change [5]: -0.008

SQSTM1 (UniProt Q13501)
log2 fold change [1]: 0 | log2 fold change [2]: 0.097 | log2 fold change [3]: -0.128 | log2 fold change [4]: 0.096 | log2 fold change [5]: 0.012

SRPRB (UniProt Q9Y5M8)
log2 fold change [1]: -0.005 | log2 fold change [2]: 0.014 | log2 fold change [3]: 0.034 | log2 fold change [4]: -0.017 | log2 fold change [5]: -0.016

TMBIM6 isoform 2 (UniProt P55061)
log2 fold change [1]: -0.037 | log2 fold change [2]: -0.022 | log2 fold change [3]: 0.041 | log2 fold change [4]: -0.03 | log2 fold change [5]: 0.041

TK1 (UniProt K7ERV3)
log2 fold change [1]: 0.038 | log2 fold change [2]: 0.091 | log2 fold change [3]: 0.083 | log2 fold change [4]: 0.029 | log2 fold change [5]: 0.015

SLK isoform 2 (UniProt Q9H2G2)
Chain of UniProt Q9H2G2 (Q9H2G2 whole entry, looked up): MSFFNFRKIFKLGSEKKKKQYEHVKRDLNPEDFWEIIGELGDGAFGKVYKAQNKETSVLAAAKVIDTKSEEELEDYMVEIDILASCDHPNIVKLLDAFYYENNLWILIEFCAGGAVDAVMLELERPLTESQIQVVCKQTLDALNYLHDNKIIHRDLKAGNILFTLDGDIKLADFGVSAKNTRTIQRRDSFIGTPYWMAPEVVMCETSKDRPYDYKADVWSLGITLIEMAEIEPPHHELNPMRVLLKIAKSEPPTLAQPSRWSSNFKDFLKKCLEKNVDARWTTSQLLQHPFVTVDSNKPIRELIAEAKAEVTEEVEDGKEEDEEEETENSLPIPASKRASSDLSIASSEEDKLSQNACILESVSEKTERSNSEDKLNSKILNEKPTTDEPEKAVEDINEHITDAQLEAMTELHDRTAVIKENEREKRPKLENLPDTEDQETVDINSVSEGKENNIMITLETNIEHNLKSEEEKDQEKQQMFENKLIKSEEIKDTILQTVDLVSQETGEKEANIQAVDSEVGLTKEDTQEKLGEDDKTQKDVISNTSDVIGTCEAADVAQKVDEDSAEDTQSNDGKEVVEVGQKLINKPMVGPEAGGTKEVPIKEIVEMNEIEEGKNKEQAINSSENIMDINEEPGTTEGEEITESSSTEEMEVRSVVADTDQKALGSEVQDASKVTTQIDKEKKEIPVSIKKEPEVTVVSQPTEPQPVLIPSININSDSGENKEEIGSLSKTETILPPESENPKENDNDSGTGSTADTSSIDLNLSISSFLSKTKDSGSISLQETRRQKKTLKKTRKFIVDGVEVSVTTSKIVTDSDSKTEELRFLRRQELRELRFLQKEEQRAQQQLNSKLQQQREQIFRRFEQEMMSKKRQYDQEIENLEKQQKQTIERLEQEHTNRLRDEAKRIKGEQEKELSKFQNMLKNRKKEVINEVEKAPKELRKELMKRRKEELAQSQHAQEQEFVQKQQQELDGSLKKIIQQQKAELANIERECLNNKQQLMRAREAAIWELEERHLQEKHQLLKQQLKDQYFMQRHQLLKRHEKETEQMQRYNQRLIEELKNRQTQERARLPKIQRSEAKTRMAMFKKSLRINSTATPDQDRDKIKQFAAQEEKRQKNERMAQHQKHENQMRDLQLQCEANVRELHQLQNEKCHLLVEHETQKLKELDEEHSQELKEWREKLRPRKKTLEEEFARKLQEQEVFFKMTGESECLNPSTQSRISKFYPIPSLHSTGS
log2 fold change [1]: 0.016 | log2 fold change [2]: 0.034 | log2 fold change [3]: 0.042 | log2 fold change [4]: 0.021 | log2 fold change [5]: -0.005

SNX6 (UniProt Q9UNH7)
log2 fold change [1]: -0.037 | log2 fold change [2]: 0.039 | log2 fold change [3]: 0.053 | log2 fold change [4]: 0.012 | log2 fold change [5]: -0.11

SUCLA2 (UniProt Q9P2R7)
log2 fold change [1]: -0.029 | log2 fold change [2]: 0.07 | log2 fold change [3]: 0.113 | log2 fold change [4]: -0.017 | log2 fold change [5]: -0.044

STK39 (UniProt Q9UEW8)
log2 fold change [1]: -0.105 | log2 fold change [2]: -0.015 | log2 fold change [3]: 0.034 | log2 fold change [4]: -0.026 | log2 fold change [5]: -0.029

SSX2 (UniProt Q16385)
log2 fold change [1]: 0.008 | log2 fold change [2]: -0.024 | log2 fold change [3]: 0.038 | log2 fold change [4]: -0.021 | log2 fold change [5]: 0.023

SLC25A39 (UniProt Q9BZJ4)
log2 fold change [1]: 0.031 | log2 fold change [2]: -0.166 | log2 fold change [3]: 0.149 | log2 fold change [4]: 0.09 | log2 fold change [5]: 0.019

SLC27A4 (UniProt Q6P1M0)
log2 fold change [1]: -0.018 | log2 fold change [2]: 0.095 | log2 fold change [3]: 0.037 | log2 fold change [4]: -0.027 | log2 fold change [5]: -0.019

TFR2 (UniProt Q9UP52)
log2 fold change [1]: 0.01 | log2 fold change [2]: 0.018 | log2 fold change [3]: 0.004 | log2 fold change [4]: 0.007 | log2 fold change [5]: 0.026

SYNE2 isoform 2 (UniProt Q8WXH0)
log2 fold change [1]: 0.064 | log2 fold change [2]: 0.055 | log2 fold change [3]: 0.209 | log2 fold change [4]: -0.004 | log2 fold change [5]: 0.096

TAF9 (UniProt Q16594)
Chain of UniProt Q16594 (Q16594 whole entry, looked up): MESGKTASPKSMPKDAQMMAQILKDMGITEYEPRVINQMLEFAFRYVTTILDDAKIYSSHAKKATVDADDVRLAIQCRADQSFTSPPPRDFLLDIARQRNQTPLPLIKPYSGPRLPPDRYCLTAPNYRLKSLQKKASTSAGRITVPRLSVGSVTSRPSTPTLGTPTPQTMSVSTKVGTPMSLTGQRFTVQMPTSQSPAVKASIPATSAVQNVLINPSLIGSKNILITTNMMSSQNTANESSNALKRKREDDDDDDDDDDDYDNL
log2 fold change [1]: 0.046 | log2 fold change [2]: -0.043 | log2 fold change [3]: -0.114 | log2 fold change [4]: 0.049 | log2 fold change [5]: 0.019

STXBP2 isoform 3 (UniProt Q15833)
log2 fold change [1]: -0.15 | log2 fold change [2]: -0.05 | log2 fold change [3]: 0.071 | log2 fold change [4]: 0.031 | log2 fold change [5]: -0.03

SP1 (UniProt P08047)
Chain of UniProt P08047 (P08047 whole entry, looked up): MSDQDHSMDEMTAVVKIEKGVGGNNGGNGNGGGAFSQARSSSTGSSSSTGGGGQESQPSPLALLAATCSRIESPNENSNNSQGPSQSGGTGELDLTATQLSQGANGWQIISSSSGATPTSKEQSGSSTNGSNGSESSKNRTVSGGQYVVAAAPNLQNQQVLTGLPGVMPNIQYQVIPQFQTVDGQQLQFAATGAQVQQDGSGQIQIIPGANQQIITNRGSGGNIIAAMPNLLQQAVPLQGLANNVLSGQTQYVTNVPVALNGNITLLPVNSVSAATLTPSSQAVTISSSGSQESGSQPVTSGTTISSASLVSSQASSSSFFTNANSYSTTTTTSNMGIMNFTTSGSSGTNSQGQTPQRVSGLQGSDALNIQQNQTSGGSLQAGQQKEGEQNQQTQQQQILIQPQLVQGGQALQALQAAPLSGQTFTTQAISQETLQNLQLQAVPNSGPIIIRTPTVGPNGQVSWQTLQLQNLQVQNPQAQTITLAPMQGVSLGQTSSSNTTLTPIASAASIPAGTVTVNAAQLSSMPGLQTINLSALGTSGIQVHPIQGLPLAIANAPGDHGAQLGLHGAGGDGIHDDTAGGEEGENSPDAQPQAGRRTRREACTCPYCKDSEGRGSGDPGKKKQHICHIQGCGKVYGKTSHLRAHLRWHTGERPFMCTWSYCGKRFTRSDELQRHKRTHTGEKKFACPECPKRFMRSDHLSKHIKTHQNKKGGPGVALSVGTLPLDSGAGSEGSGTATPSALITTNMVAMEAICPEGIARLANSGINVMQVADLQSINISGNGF
log2 fold change [1]: 0.002 | log2 fold change [2]: -0.029 | log2 fold change [3]: 0.016 | log2 fold change [4]: 0.051 | log2 fold change [5]: 0.02

STAT5A (UniProt P42229)
log2 fold change [1]: -0.028 | log2 fold change [2]: 0.058 | log2 fold change [3]: 0.134 | log2 fold change [4]: -0.006 | log2 fold change [5]: 0.008

TBC1D9B (UniProt Q66K14)
log2 fold change [1]: -0.025 | log2 fold change [2]: 0.093 | log2 fold change [3]: 0.042 | log2 fold change [4]: 0.02 | log2 fold change [5]: -0.062

SLC35F6 (UniProt Q8N357)
log2 fold change [1]: -0.034 | log2 fold change [2]: -0.045 | log2 fold change [3]: 0.064 | log2 fold change [4]: -0.057 | log2 fold change [5]: 0.067

STIM1 (UniProt Q13586)
Chain of UniProt Q13586 (Q13586 whole entry, looked up): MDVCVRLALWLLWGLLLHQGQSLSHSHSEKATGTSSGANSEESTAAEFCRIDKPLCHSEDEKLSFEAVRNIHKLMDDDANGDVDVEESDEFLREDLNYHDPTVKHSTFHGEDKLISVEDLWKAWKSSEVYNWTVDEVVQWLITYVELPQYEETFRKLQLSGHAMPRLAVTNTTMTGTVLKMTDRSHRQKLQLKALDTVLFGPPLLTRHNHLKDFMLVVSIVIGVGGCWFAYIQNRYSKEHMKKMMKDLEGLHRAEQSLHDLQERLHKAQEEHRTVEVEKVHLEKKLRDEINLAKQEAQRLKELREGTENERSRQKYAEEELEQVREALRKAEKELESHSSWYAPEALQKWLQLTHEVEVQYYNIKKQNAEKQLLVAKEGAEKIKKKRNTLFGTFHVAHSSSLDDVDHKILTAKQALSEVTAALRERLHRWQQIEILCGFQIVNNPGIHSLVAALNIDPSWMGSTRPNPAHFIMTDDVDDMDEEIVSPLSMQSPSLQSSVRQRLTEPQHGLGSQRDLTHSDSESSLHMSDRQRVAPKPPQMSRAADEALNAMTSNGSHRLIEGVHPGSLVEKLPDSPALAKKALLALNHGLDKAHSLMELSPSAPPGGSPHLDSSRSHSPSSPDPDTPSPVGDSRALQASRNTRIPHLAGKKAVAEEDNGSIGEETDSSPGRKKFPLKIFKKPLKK
log2 fold change [1]: -0.051 | log2 fold change [2]: 0.044 | log2 fold change [3]: 0.008 | log2 fold change [4]: -0.014 | log2 fold change [5]: -0.019

SUGP1 (UniProt Q8IWZ8)
log2 fold change [1]: 0 | log2 fold change [2]: -0.001 | log2 fold change [3]: 0.066 | log2 fold change [4]: -0.046 | log2 fold change [5]: 0.019

STAT6 (UniProt P42226)
log2 fold change [1]: -0.02 | log2 fold change [2]: -0.019 | log2 fold change [3]: 0.198 | log2 fold change [4]: 0.009 | log2 fold change [5]: -0.015

SMIM20 isoform 2 (UniProt Q8N5G0)
log2 fold change [1]: 0.019 | log2 fold change [2]: -0.034 | log2 fold change [3]: 0.081 | log2 fold change [4]: -0.125 | log2 fold change [5]: -0.1

SNRNP40 (UniProt Q96DI7)
log2 fold change [1]: 0.054 | log2 fold change [2]: -0.023 | log2 fold change [3]: 0.007 | log2 fold change [4]: 0.071 | log2 fold change [5]: 0.022

SMAD2 (UniProt Q15796)
log2 fold change [1]: -0.014 | log2 fold change [2]: 0.022 | log2 fold change [3]: 0.056 | log2 fold change [4]: -0.02 | log2 fold change [5]: -0.066

SLC38A2 (UniProt Q96QD8)
log2 fold change [1]: -0.006 | log2 fold change [2]: 0.044 | log2 fold change [3]: 0.024 | log2 fold change [4]: -0.028 | log2 fold change [5]: 0.035

SLC25A42 (UniProt Q86VD7)
Chain of UniProt Q86VD7 (Q86VD7 whole entry, looked up): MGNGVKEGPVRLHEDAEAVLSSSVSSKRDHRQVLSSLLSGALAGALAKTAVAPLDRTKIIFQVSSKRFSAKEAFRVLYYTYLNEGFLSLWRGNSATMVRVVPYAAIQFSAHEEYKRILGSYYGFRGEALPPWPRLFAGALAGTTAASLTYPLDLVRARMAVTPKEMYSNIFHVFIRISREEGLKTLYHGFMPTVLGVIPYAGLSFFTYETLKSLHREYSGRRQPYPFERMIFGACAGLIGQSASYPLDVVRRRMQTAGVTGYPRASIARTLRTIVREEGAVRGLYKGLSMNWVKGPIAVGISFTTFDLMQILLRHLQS
log2 fold change [1]: 0.073 | log2 fold change [2]: 0.051 | log2 fold change [3]: -0.019 | log2 fold change [4]: -0.005 | log2 fold change [5]: 0.003

ST3GAL2 (UniProt Q16842)
log2 fold change [1]: 0.083 | log2 fold change [2]: 0.006 | log2 fold change [3]: 0.011 | log2 fold change [4]: 0.005 | log2 fold change [5]: 0.007

SRSF10 (UniProt O75494)
log2 fold change [1]: 0.001 | log2 fold change [2]: -0.475 | log2 fold change [3]: -0.187 | log2 fold change [4]: 0.249 | log2 fold change [5]: 0.17

TJP1 (UniProt Q07157)
log2 fold change [1]: 0 | log2 fold change [2]: 0.028 | log2 fold change [3]: 0.069 | log2 fold change [4]: 0.014 | log2 fold change [5]: 0.023

SOAT1 (UniProt P35610)
log2 fold change [1]: -0.023 | log2 fold change [2]: 0.037 | log2 fold change [3]: 0.071 | log2 fold change [4]: 0.802 (active) | log2 fold change [5]: 0.001

TAOK1 (UniProt Q7L7X3)
log2 fold change [1]: 0.057 | log2 fold change [2]: 0.095 | log2 fold change [3]: 0.041 | log2 fold change [4]: 0.012 | log2 fold change [5]: 0.002

STOM (UniProt P27105)
log2 fold change [1]: 0.06 | log2 fold change [2]: -0.019 | log2 fold change [3]: -0.014 | log2 fold change [4]: -0.021 | log2 fold change [5]: 0.082

TBC1D15 isoform 3 (UniProt Q8TC07)
log2 fold change [1]: -0.072 | log2 fold change [2]: 0.013 | log2 fold change [3]: 0.045 | log2 fold change [4]: 0.005 | log2 fold change [5]: -0.019

SSRP1 (UniProt Q08945)
Chain of UniProt Q08945 (Q08945 whole entry, looked up): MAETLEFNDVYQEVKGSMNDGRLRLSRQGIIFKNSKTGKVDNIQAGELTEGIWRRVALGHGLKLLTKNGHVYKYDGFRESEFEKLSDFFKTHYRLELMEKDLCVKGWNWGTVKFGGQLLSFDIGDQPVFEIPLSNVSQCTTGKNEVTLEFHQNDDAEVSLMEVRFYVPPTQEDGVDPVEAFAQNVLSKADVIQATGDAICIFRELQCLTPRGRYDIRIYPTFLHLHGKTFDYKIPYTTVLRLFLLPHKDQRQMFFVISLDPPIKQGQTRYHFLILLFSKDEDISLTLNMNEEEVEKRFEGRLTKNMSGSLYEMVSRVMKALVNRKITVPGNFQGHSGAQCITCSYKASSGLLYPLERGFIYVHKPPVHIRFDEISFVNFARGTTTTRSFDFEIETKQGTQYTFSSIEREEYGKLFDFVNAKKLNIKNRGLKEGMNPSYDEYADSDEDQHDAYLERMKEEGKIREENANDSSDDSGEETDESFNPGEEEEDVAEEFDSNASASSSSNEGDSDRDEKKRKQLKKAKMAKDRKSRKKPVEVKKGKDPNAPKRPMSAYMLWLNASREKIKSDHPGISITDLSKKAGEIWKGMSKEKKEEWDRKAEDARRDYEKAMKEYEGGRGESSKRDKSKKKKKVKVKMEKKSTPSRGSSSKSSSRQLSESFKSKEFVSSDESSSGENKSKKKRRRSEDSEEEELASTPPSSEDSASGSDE
log2 fold change [1]: -0.027 | log2 fold change [2]: 0.023 | log2 fold change [3]: 0.087 | log2 fold change [4]: -0.051 | log2 fold change [5]: -0.016

SNX12 isoform 1 (UniProt Q9UMY4)
Chain of UniProt Q9UMY4 (Q9UMY4 whole entry, looked up): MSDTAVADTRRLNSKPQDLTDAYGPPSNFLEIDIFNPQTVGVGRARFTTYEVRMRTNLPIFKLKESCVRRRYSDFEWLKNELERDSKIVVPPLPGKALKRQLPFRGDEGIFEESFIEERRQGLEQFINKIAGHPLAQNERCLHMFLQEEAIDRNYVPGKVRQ
log2 fold change [1]: 0.016 | log2 fold change [2]: -0.009 | log2 fold change [3]: 0.095 | log2 fold change [4]: 0.026 | log2 fold change [5]: 0.02

TIMM10B (UniProt Q9Y5J6)
log2 fold change [1]: -0.018 | log2 fold change [2]: 0.18 | log2 fold change [3]: 0.058 | log2 fold change [4]: 0.066 | log2 fold change [5]: -0.026

SUOX (UniProt P51687)
log2 fold change [1]: 0.01 | log2 fold change [2]: 0 | log2 fold change [3]: 0.096 | log2 fold change [4]: -0.011 | log2 fold change [5]: -0.021

SLC25A4 (UniProt P12235)
log2 fold change [1]: -0.001 | log2 fold change [2]: -0.034 | log2 fold change [3]: 0.062 | log2 fold change [4]: -0.049 | log2 fold change [5]: 0.05
